High-throughput results: PubChem, National Center for Advancing Translational Sciences (NCATS)
The list is not random: actives were taken first. Their share in the collection is about 9.2%.
NPC1 promoter act = NPC1 promoter activation. Potency, µM (highest dose often 9.22 µM), for the others: top-dose activation, most hits filed as activators. Huh7 NPC1 promoter luciferase reporter, 24 h. 2.4% of 320,000 active; further: % of control where 0% means no effect; nearly all actives have a fitted effect of over 60% in size
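Stably transfected Huh7 (NPC1 promoter→luciferase), 1500 cells/well in Opti-MEM + 10% FBS, 2 h settle, then compound 24 h at 37 °C. Luminescence after 10 min with Amplite reagent.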
ELG1 genotox = genotoxicity induction in ELG1-luciferase HEK293T cells. Potency, µM (highest dose often 46 µM), for the others: at the highest dose activity change, positive = activation, most hits filed as activators. 1.3% of 330,000 active. AID 504466. HEK293T ELG1-luciferase reporter, luminescence, 16 h; further: % of control where 0% means no effect; nearly all actives have a fitted effect of over 60% in size
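Genotoxic stress is detected as increased luminescence from luciferase-tagged ELG1 in HEK293T cells, measured with ONE-Glo after a 16 hr treatment at 37 °C.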
FLuc counter = firefly luciferase modulation, counter-screen for miR-21 project; purified FLuc, Km substrates, luminescence inhibition; Potency, µM (highest dose often 57.5 µM), for inactives: top-dose activity change, negative = inhibition, hits mostly inhibitors; 6.9% of 360,000 active; P08659;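 further: plate controls were vehicle for no effect and reference inhibitor for full effect; nearly all actives have a fitted effect of over 55% in size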
Target sequence (P08659 whole entry, looked up): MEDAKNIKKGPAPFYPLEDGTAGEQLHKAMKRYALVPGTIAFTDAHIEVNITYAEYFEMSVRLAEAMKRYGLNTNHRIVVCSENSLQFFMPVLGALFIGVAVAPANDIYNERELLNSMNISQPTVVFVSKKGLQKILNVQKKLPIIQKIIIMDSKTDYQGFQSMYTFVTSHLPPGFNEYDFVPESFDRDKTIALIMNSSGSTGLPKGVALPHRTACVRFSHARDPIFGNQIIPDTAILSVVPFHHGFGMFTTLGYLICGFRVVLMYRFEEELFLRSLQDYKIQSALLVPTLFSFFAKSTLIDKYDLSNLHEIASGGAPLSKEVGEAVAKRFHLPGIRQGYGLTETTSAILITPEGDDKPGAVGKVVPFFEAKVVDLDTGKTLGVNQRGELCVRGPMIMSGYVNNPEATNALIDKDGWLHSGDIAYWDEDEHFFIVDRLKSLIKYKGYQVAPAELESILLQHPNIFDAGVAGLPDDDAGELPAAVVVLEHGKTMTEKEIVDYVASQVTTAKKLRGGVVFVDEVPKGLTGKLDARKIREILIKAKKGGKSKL
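Purified P. pyralis luciferase, 10 nM final, with Km-level 10 uM D-luciferin and 10 uM ATP in 50 mM Tris acetate pH 7.5, 10 mM Mg acetate, 0.01% Tween-20, 0.05% BSA; 6-point qHTS titration about 60 µM downward; luminescence read.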
ELG1 DNA repair = blocks ELG1-dependent DNA repair in HEK293T cells; HEK293T ELG1-luciferase reporter, luminescence, 16 h; DNA damage induced by 5-fluorouridine; Potency, µM (top dose mostly 46.1 µM), for inactives: at the top dose activity change, negative = inhibition, hits mostly inhibitors; 2.3% of 330,000 active; AID 504467; further: on the % scale 0 is the no-effect control and ±100 the full control effect; nearly all actives have a fitted effect of over 55% in size
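In this reporter screen, reduction of luminescence relative to DMSO vehicle indicated activity. Compounds and 5-fluorouridine were added together to 2,000 cells per well, incubated for 16 hr at 37 °C, then developed with ONE-Glo.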
SMN2 splice up = enhancers of SMN2 splice variant expression; HEK293 SMN2-luciferase splicing reporter, luminescence, 30-36 h; Potency, µM (top dose mostly 46.1 µM), without a hit: at the top dose activity change, positive = activation, usual class: activators; 2.8% of 210,000 active; AID 1458; further: % of control where 0% means no effect; nearly all actives have a fitted effect of over 55% in size
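HEK293 cells carry an SMN2 minigene-luciferase reporter in which exon 7 inclusion puts luciferase in frame. Cells were seeded at 2000 cells/well, attached for 10-12 hours, then exposed to compounds for 30-36 hours at 37C before ONE-Glo luminescence.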
Rab9 prom act = activates the Rab9 promoter. Huh7 Rab9 promoter-luciferase reporter, luminescence, 24 h. AID 485297. Potency, µM (titrated, usually from 9.22 µM), for inactives: top-dose activation, negative = inhibition, usual class: activators. 2.8% of 320,000 active; further: % of control where 0% means no effect; nearly all actives have a fitted effect of over 60% in size
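Huh7 cells stably carrying Rab9 promoter–luciferase reporter, plated 1500 cells/well, compound added after 2 h and incubated 24 h at 37 °C; luciferase luminescence then read after 10 min with detection reagent.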
Starred values were filed as active, the others as inactive; ? = inconclusive; . = no result given; [ ] = another dose, or the depositor's remark. The call rests on the fitted dose curve; in most records, active means well fitted curve in the direction sought with a large enough effect; inconclusive means small, poorly fitted or top-dose-only effect, or another doubt; inactive means no such curve, though single readings can be large; an effect the other way counts as inactive or inconclusive. Potency means the concentration at half of the fitted maximal effect.

SMILES | NPC1 promoter act | ELG1 genotox | FLuc counter | ELG1 DNA repair | SMN2 splice up | Rab9 prom act
COc1cc2c(cc1OC)C(C(=O)NC(C)c1ccccc1)CC(=O)N2 (centres undefined) | -5% | 1% | 1% | -5% | . | -4%
CCCNC(=O)c1nc(C)n(-c2ccc([N+](=O)[O-])cc2)n1 | 5% | -1% | 1% | 5% | -1% | -1%
CCCCNC(=O)COC(=O)c1cc(C)oc1C | 0% | 4% | -3% | -2% | 0% | 2%
CN(C)c1ccc(N=Nc2ccccc2C(=O)OCC(=O)N2CCCC2)cc1 | 15% | 9% | 2.1µM* | ? | ? | 0%
Cc1ccccc1Nc1nc(N)nc(COC(=O)c2ccccc2)n1 | ? | ? | 15µM* | ? | ? | 2.2µM*
CN(C)/N=C/c1ccc(N2CCOCC2)cc1 | ? | 4% | 17µM* | ? | ? | 2.5µM*
CN1CCS/C1=C/C=C1\SC(=S)N(CC(=O)O)C1=O | 0% | -1% | 15µM* | 14% | . | -2%
O=C1NN(c2ccc(F)cc2)C(=O)/C1=C\C=C\c1ccco1 | 1% | 9% | ? | -1% | 19% | 6%
Cc1ccc(NC(=O)CCc2nc3cccnc3n2-c2ccccc2)cc1Cl | . | . | 1% | . | -11% | .
COc1ccc(NC(=O)Nc2cccc(NC(C)=O)c2)c(OC)c1 | -1% | 8% | ? | 1% | . | 3%
O=C(NCCc1cccs1)c1ccc(Cn2c(SCc3ccc(F)cc3)nc3cccnc32)cc1 | . | . | 2.1µM* | . | 19% | .
CCOC(=O)c1ccc(NC(=O)c2oc3ccc4c(c3c2C)C(=O)CC(C)(CC)O4)cc1 (centres undefined) | . | . | -16% | . | 5% | .
COc1ccc(NC2CCCN(C(=O)Cn3ccc(C)n3)C2)cc1OC (centres undefined) | -2% | 5% | 2% | 16% | . | 9%
O=C(Oc1ccc2ccccc2c1)c1cncc(Br)c1 | 0% | 4% | -15% | 9% | 3% | -1%
O=C(NC(=O)c1ccc(F)cc1F)Nc1ccc(Cl)cc1 | ? | 13% | -10% | ? | . | 2.2µM*
N#Cc1cnc2nc(SCc3ccccc3)nn2c1 | 1.4µM* | ? | -17% | ? | . | ?
N#CCCN1CCN(C(=S)c2ccc(-c3cc(Cl)ccc3Cl)o2)CC1 | -2% | -3% | -16% | -14% | -17% | 1%
CCCN1CCN(C(=O)c2ccccc2-c2nc3ccccc3s2)CC1 | 2% | 0% | 1% | 9% | 10% | -1%
Cc1ccc2nc(SCC(=O)Nc3ccc(C(N)=O)cc3)[nH]c2c1 | -1% | 7% | -6% | 16% | . | -17%
CCOC(=O)CC1=C(C(=O)OCC)C(c2ccc(C)o2)C(C#N)=C(N)O1 (centres undefined) | -3% | 0% | 4% | 8% | 2% | 2%
O=c1c2ccc([N+](=O)[O-])cc2ncn1CCOc1ccc(Cl)cc1 | -1% | -16% | -2% | ? | -10% | 0%
CNC(=S)N(CCc1c(C)[nH]c2ccc(C)cc12)Cc1cccnc1 | -4% | 1% | 2% | -1% | . | -6%
Cc1ccc(C(=O)N/N=C\c2sccc2C)cn1 | ? | ? | 17µM* | ? | ? | ?
CCOC(=O)c1c(NC(=O)c2ccco2)sc2c1CCCCC2 | 9% | -1% | 17µM* | -1% | 26% | -7%
COc1ccc(Nc2ncnc3sccc23)cc1 | ? | 14% | 24µM* | ? | . | ?
O=C(CN1C(=O)COc2ccc(S(=O)(=O)N3CCOCC3)cc21)NCc1ccc(Cl)cc1 | . | . | 6% | . | . | .
O=C(Nc1ccc2oc(-c3ccc(Cl)c(Cl)c3)nc2c1)c1ncn[nH]1 | 0.5µM* | ? | ? | ? | -22% | 0.71µM*
COCCN1CCN(c2cc(-c3ccccc3)nc3cc(-c4cccc(F)c4)nn23)CC1 | -6% | -13% | 1% | 15µM* | -104% | -3%
O=C(Nc1nc(=O)c2ccccc2s1)c1ccccc1 | 0% | 7.3µM* | 4.3µM* | ? | 43% | 20%
Cc1cc(C(=O)N/N=C/c2cc(Cl)cc([N+](=O)[O-])c2O)n[nH]1 | -3% | -8% | 27µM* | 13µM* | . | -3%
